Data taken from the OligoGym collection.

Key:
Assay in all cases: pooled miR-30 sensor sort-seq; sequence = guide strand
Details in all cases: shRNA
SEC62 = biological target: SEC62
SEC61B = biological target: SEC61B
SEC22B = biological target: SEC22B
SEC11C = biological target: SEC11C
Further: reference of the scale not given here.

## TAGTCAACCACAGACTCCCTGG
SEC62
  sensor-assay potency score (higher = more potent): -0.485

## TAAATAAAGCTTCCTCTCCTTT
SEC62
  sensor-assay potency score (higher = more potent): -0.505

## TTTAAGTCTGCTTTTGGTCCTT
SEC62
  sensor-assay potency score (higher = more potent): 0.441

## TAGAATCGCCACATCCCCCCGG
SEC61B
  sensor-assay potency score (higher = more potent): -0.342

## TCTAATACACATCTCTGTGAGC
SEC22B
  sensor-assay potency score (higher = more potent): -0.275

## TATGTCTTTATCATATTTCATT
SEC62
  sensor-assay potency score (higher = more potent): -1.38

## TTTCCTGAAAATATACACCTAC
SEC22B
  sensor-assay potency score (higher = more potent): 0.224

## AAATGTGCAACATAAATACAGA
SEC61B
  sensor-assay potency score (higher = more potent): -1.05

## TTGTTGGACAGTTGAATCGAAG
SEC62
  sensor-assay potency score (higher = more potent): -1.44

## ATGTGCAACATAAATACAGAAG
SEC61B
  sensor-assay potency score (higher = more potent): -1.59

## ATCTTCTGTGTAGAATCGCCAC
SEC61B
  sensor-assay potency score (higher = more potent): -0.702

## TAATATAATTCACTTACCCTAA
SEC22B
  sensor-assay potency score (higher = more potent): -0.417

## TCCATTTCCACTACTGTGCTGG
SEC62
  sensor-assay potency score (higher = more potent): -0.484

## TAGTCATTCATTATTATGGTGA
SEC11C
  sensor-assay potency score (higher = more potent): -0.647

## TAAAGCTTCCTCTCCTTTCTTG
SEC62
  sensor-assay potency score (higher = more potent): 0.192

## TTTGATTACTCTGTGAACTATT
SEC11C
  sensor-assay potency score (higher = more potent): -0.483

## TGGAACAGGGCCAACTTTGAGC
SEC61B
  sensor-assay potency score (higher = more potent): -1.17

## TAAAACAGCAAGCTTACAGAAA
SEC61B
  sensor-assay potency score (higher = more potent): -1.05

## TTTCAGGACATCTCTTTTCTTG
SEC22B
  sensor-assay potency score (higher = more potent): -0.395

## TTGGAATGTCTCGTCCTTCAAC
SEC11C
  sensor-assay potency score (higher = more potent): -1.07

## TAGCCTTTGAATCCAATGCTGA
SEC22B
  sensor-assay potency score (higher = more potent): -0.568

## TACTGGAACAGGGCCAACTTTG
SEC61B
  sensor-assay potency score (higher = more potent): -1.5

## TCGAGCACAACTGTCAATGTAG
SEC22B
  sensor-assay potency score (higher = more potent): 0.24

## TTCTGTGTAGAATCGCCACATC
SEC61B
  sensor-assay potency score (higher = more potent): -0.647

## TTCTATAAAATGAAGGACCGAA
SEC62
  sensor-assay potency score (higher = more potent): -0.0759

## ATAACCAATACTGGAACAGGGC
SEC61B
  sensor-assay potency score (higher = more potent): -0.892

## TTCAATATGGTAATCAGCCAAC
SEC62
  sensor-assay potency score (higher = more potent): -1.13

## TTCCTCTGCCGGACAGTGGATC
SEC61B
  sensor-assay potency score (higher = more potent): -1.27

## TTTGTTGGACAGTTGAATCGAA
SEC62
  sensor-assay potency score (higher = more potent): 0.088

## TCAATGTAGAGCTTCTTGGTTT
SEC22B
  sensor-assay potency score (higher = more potent): -0.305
